# From the supplement of paper PMC7057948, “A genome-wide approach for identification and characterisation of metabolite-inducible systems” (Nature Communications, 2020)
# Legend:
# Assay in all cases: relative induction of RFP reporter vs primary effector (background-corrected); higher = stronger activation of the biosensor
# Conditions in all cases: inducer concentration 5 mM; 6 h; Cupriavidus necator H16; minimal medium + 0.4% gluconate
# [1] = tested on: AcoR/P_H16_RS19445 acetoin biosensor (pEH052)
# Protocol: (§1)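 C. necator H16 strains, each carrying one of 21 transcription factor/inducible promoter–mRFP biosensor plasmids, were grown in minimal medium in 96-well plates (robotic platform). Each was exposed to 46 structurally or metabolically related compounds at 5 mM at 30 °C. OD-normalised RFP fluorescence was read 6 h later and expressed as relative induction (%) = 100 × (FL compound − FL uninduced)/(FL primary inducer − FL uninduced); mean of n=4.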
# [2] = tested on: AraC/P_araBAD L-arabinose biosensor (pEH176)
# Protocol: as §1
# [3] = tested on: BenM/P_H16_RS09790 benzoate biosensor (pEH148)
# Protocol: as §1
# [4] = tested on: FdsR/P_H16_RS03165 formate biosensor (pEH134)
# Protocol: as §1
# [5] = tested on: GabR/P_H16_RS23655 GABA biosensor (pEH256)
# Protocol: as §1
# [6] = tested on: HpdR/P_H16_RS18295 3-hydroxypropanoate biosensor (pEH010)
# Protocol: as §1
# [7] = tested on: KynR/P_H16_RS14030 L-kynurenine biosensor (pEH136)
# Protocol: as §1
# [8] = tested on: NahR/P_H16_RS08125 salicylate biosensor (pEH042)
# Protocol: as §1
# [9] = tested on: OapR/P_H16_RS01330 beta-alanine biosensor (pEH147)
# Protocol: as §1
# [10] = tested on: PcaQ/P_H16_RS30145 3,4-dihydroxybenzoate biosensor (pEH161)
# Protocol: as §1
# [11] = tested on: PhhR/P_H16_RS18365 L-phenylalanine biosensor (pEH137)
# Protocol: as §1
# [12] = tested on: SauR/P_H16_RS13695 sulfonatoacetate biosensor (pEH157)
# Protocol: as §1
# [13] = tested on: TtdR/P_H16_RS10665 tartrate biosensor (pEH083)
# Protocol: as §1
# [14] = tested on: XdhR/P_H16_RS05055 xanthine biosensor (pEH154)
# Protocol: as §1
# [15] = tested on: heterologous inducible system pEH002 (rhamnose/acrylate/cumate/itaconate set)
# Protocol: as §1
# [16] = tested on: heterologous inducible system pEH020 (rhamnose/acrylate/cumate/itaconate set)
# Protocol: as §1
# [17] = tested on: heterologous inducible system pEH040 (rhamnose/acrylate/cumate/itaconate set)
# Protocol: as §1
# [18] = tested on: heterologous inducible system pEH086 (rhamnose/acrylate/cumate/itaconate set)
# Protocol: as §1
# [19] = tested on: PhgR/P_H16_RS05530 phenylglyoxylate biosensor (pEH155)
# Protocol: as §1
# 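Note: RFP excited at 585 nm with emission read at 620 nm, culture medium blanks subtracted from fluorescence and absorbance prior to normalisation.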
smiles,measurement,setting,value
O=CC(=O)O [glyoxylate],relative induction of RFP reporter,[1],-0.798%
same,relative induction of RFP reporter,[2],0.00961%
same,relative induction of RFP reporter,[3],-0.0259%
same,relative induction of RFP reporter,[4],-3.09%
same,relative induction of RFP reporter,[5],-0.762%
same,relative induction of RFP reporter,[6],-0.292%
same,relative induction of RFP reporter,[7],-0.15%
same,relative induction of RFP reporter,[8],0.0197%
same,relative induction of RFP reporter,[9],0.146%
same,relative induction of RFP reporter,[10],0.0806%
same,relative induction of RFP reporter,[11],0.0787%
same,relative induction of RFP reporter,[12],-0.00107%
same,relative induction of RFP reporter,[13],0.296%
same,relative induction of RFP reporter,[14],-0.199%
same,relative induction of RFP reporter,[15],0.0215%
same,relative induction of RFP reporter,[16],-0.333%
same,relative induction of RFP reporter,[17],-0.263%
same,relative induction of RFP reporter,[18],0.035%
CCCC(=O)O [butyric acid],relative induction of RFP reporter,[1],-2.08%
same,relative induction of RFP reporter,[2],-0.0107%
same,relative induction of RFP reporter,[3],-0.0464%
same,relative induction of RFP reporter,[4],-1.59%
same,relative induction of RFP reporter,[5],-2.45%
same,relative induction of RFP reporter,[6],-0.186%
same,relative induction of RFP reporter,[7],-0.35%
same,relative induction of RFP reporter,[8],-0.000826%
same,relative induction of RFP reporter,[9],-0.94%
same,relative induction of RFP reporter,[10],0.636%
same,relative induction of RFP reporter,[19],-0.41%
same,relative induction of RFP reporter,[11],-0.461%
same,relative induction of RFP reporter,[12],0.0337%
same,relative induction of RFP reporter,[13],-0.384%
same,relative induction of RFP reporter,[14],-0.758%
same,relative induction of RFP reporter,[15],-0.00916%
same,relative induction of RFP reporter,[16],-1.33%
same,relative induction of RFP reporter,[17],-0.981%
same,relative induction of RFP reporter,[18],-0.0776%
OC[C@@H](O)[C@@H](O)[C@H](O)[C@H](O)CO [D-mannitol],relative induction of RFP reporter,[1],4.32%
same,relative induction of RFP reporter,[2],-0.00626%
same,relative induction of RFP reporter,[3],0.00493%
same,relative induction of RFP reporter,[4],-0.914%
same,relative induction of RFP reporter,[5],-0.506%
same,relative induction of RFP reporter,[6],-0.0887%
same,relative induction of RFP reporter,[7],0.488%
same,relative induction of RFP reporter,[8],0.0228%
same,relative induction of RFP reporter,[9],-0.205%
same,relative induction of RFP reporter,[10],0.0552%
same,relative induction of RFP reporter,[19],-0.267%
same,relative induction of RFP reporter,[11],0.344%
same,relative induction of RFP reporter,[12],0.0255%
same,relative induction of RFP reporter,[13],0.195%
same,relative induction of RFP reporter,[14],-0.267%
same,relative induction of RFP reporter,[15],-0.000622%
same,relative induction of RFP reporter,[16],-0.0264%
same,relative induction of RFP reporter,[17],0.166%
same,relative induction of RFP reporter,[18],0.0103%
C[C@H](O)C(=O)O [L-lactate],relative induction of RFP reporter,[1],29%
same,relative induction of RFP reporter,[2],-0.0302%
same,relative induction of RFP reporter,[3],-0.0365%
same,relative induction of RFP reporter,[4],1.58%
same,relative induction of RFP reporter,[5],-1.56%
same,relative induction of RFP reporter,[6],0.0155%
same,relative induction of RFP reporter,[7],-0.0815%
same,relative induction of RFP reporter,[8],0.00963%
same,relative induction of RFP reporter,[9],-0.633%
same,relative induction of RFP reporter,[10],-0.0469%
same,relative induction of RFP reporter,[19],-0.429%
same,relative induction of RFP reporter,[11],-0.296%
same,relative induction of RFP reporter,[12],-0.0258%
same,relative induction of RFP reporter,[13],0.33%
same,relative induction of RFP reporter,[14],-0.526%
same,relative induction of RFP reporter,[15],0.0108%
same,relative induction of RFP reporter,[16],-1.63%
same,relative induction of RFP reporter,[17],-1.88%
same,relative induction of RFP reporter,[18],-0.0751%
